Hits are enriched below; roughly 2.5% of the tested compounds scored in any of these assays.
GRK2 inh – human GRK2 inhibition via aptamer displacement; P25098; bead flow cytometry, FAM-aptamer displacement from GRK2; inhibition of aptamer binding, % at 10 µM; 0.59% of 330,000 active; AID 488847;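 active = inhibition of aptamer binding above 40%, roughly 3 SD of noise, on plates passing a quality check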;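 note: median bead fluorescence of bound FAM aptamer so fluorescent compounds give negative values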
Target sequence (P25098 whole entry, looked up): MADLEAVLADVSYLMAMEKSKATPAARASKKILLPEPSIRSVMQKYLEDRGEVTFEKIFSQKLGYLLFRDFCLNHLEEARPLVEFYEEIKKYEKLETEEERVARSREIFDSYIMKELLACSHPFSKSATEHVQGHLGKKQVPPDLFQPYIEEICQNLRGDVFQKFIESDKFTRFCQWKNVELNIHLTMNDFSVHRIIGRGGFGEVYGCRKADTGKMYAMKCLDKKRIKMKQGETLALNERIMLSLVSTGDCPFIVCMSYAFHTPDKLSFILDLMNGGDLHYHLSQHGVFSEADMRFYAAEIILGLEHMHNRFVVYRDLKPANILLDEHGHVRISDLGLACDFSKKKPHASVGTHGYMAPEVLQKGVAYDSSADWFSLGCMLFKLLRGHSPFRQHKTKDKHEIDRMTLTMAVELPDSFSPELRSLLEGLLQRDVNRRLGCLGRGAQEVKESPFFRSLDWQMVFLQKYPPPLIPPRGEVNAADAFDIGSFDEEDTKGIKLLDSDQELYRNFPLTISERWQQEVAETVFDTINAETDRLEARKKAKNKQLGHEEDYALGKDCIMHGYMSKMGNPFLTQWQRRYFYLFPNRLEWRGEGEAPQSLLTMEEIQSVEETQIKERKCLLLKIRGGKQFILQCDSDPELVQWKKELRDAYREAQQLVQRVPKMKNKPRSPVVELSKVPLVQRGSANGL
MEKK2mut PB1 HTS – signal of MEK5 binding to mutant human MEKK2 PB1 domain; bead flow cytometry, Alexa488-MEK5 binding to MEKK2 mutant; percent response, % at 10 µM; 0.35% of 290,000 active; AID 1530; in the data active = percent response above about 24%, passing the limit was not always enough
MEKK3 PB1 HTS – raises or lowers MEK5 binding to the human MEKK3 PB1 domain | bead-based flow cytometry, Alexa488-MEK5 binding to MEKK3; actives lie on both sides; 0 = blocked by unlabeled MEK5, 100 = vehicle | binding response (% of control), % at 10 µM | 1.4% of 290,000 active | AID 1529;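 active = binding response more than 3 SD above or below the average of its plate-row segment, actives on both sides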;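 note: Alexa488 bead fluorescence after subtracting the streptavidin-only scavenger bead signal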
MEKK2wt PB1 HTS – raises or lowers MEK5 binding to wildtype human MEKK2 PB1 domain. Q9Y2U5. bead flow cytometry, Alexa488-MEK5 binding to MEKK2 WT; actives lie on both sides. binding response (% of control), % at 10 µM. 1.1% of 290,000 active. AID 1531; in the data active = binding response below about 67% or above about 130%
MEKK2wt confirm – raises or lowers MEK5 binding to wildtype human MEKK2, retest; shares compounds with MEKK3 PB1 HTS; 2.4% of 5,900 active; binding response (% of control), % at 10 µM; AID 1892; bead flow cytometry, Alexa488-MEK5 binding to MEKK2 WT; actives lie on both sides; in the data active = binding response below about 16% or above about 210%; inactive = in between
MEKK2mut confirm – signal of MEK5 binding to mutant human MEKK2, retest | 2% of 5,900 active | shares compounds with MEKK3 PB1 HTS | AID 1893 | percent response, % at 10 µM | bead flow cytometry, Alexa488-MEK5 binding to MEKK2 mutant; in the data active = percent response mostly above about 71%, no sharp cut-off; inactive = mostly below about 38%;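 note: higher means compound restores mutant binding toward wildtype level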
MEKK3 confirm – confirmation of inhibitors of MEK5 binding to human MEKK3; bead flow cytometry, Alexa488-MEK5 binding to MEKK3; stronger effect = lower value; binding response (% of control), % at 10 µM; shares compounds with MEKK3 PB1 HTS; 1.8% of 5,900 active;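 active = binding response below 72% of control, or above a set upper limit, though filed actives all read lower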
Each line names hits and unclear results; the compound was inactive in the other large screens (follow-up assays come after a bar, where shown); [ ] = dose if it differs, or a comment.

O=C(COc1cccnc1[N+](=O)[O-])N1CCN(S(=O)(=O)c2ccccc2)CC1	MEKK3 PB1 HTS 145 | MEKK2wt confirm inactive | MEKK2mut confirm inactive | MEKK3 confirm inactive
CC(OC(=O)c1cccs1)C(=O)NCCc1ccccc1 (stereo not drawn)	none
Cc1cc(Br)ccc1-n1[nH]c(C)c(C=Nc2cccc3nsnc23)c1=O	MEKK2wt PB1 HTS 41[inhibitor] | MEKK2wt confirm inactive | MEKK2mut confirm inactive | MEKK3 confirm inactive
CCOC(=O)C1=C(C)N(C)C(C)=C(C(=O)OCC)C1c1ccc(Cl)cc1	MEKK3 PB1 HTS 130 | MEKK2wt confirm inactive | MEKK2mut confirm inactive | MEKK3 confirm 46
Nc1nonc1C(=O)NCCNCc1c(OCc2ccccc2F)ccc2ccccc12	MEKK2mut PB1 HTS 26, MEKK2wt PB1 HTS 164 | MEKK2wt confirm inactive | MEKK2mut confirm inactive | MEKK3 confirm inactive
Cc1cccc(NC(=O)COC(=O)c2cc(C)oc2C)c1	MEKK3 PB1 HTS 129 | MEKK2wt confirm inactive | MEKK2mut confirm inactive | MEKK3 confirm inactive
CC(C)(C)C(=O)NC(=S)NCCc1ccccc1	MEKK3 PB1 HTS 1.0[inhibitor], MEKK2wt PB1 HTS 1.0[inhibitor] | MEKK2wt confirm inactive | MEKK2mut confirm inactive | MEKK3 confirm inactive
CCn1c(O)c(N=NC(=O)CNc2cccc(C)c2)c2ccccc21	MEKK3 PB1 HTS 148 | MEKK2wt confirm inactive | MEKK2mut confirm inactive | MEKK3 confirm inactive
Cc1ccc(S(=O)(=O)NC(=O)N(C)C2CCCCC2)cc1	MEKK3 PB1 HTS 130 | MEKK2wt confirm inactive | MEKK2mut confirm inactive | MEKK3 confirm inactive
COc1cccc(-n2c(C)n[nH]c2=O)c1	MEKK3 PB1 HTS 3.0[inhibitor], MEKK2wt PB1 HTS 3.0[inhibitor] | MEKK2wt confirm inactive | MEKK2mut confirm inactive | MEKK3 confirm inactive
NC(N)=N/N=C/c1ccc(OCc2ccc(Cl)cc2)cc1	MEKK2mut PB1 HTS 29.0, MEKK2wt PB1 HTS 183.0 | MEKK2wt confirm inactive | MEKK2mut confirm inactive | MEKK3 confirm inactive
Cc1cc(Cc2ccc([N+](=O)[O-])cc2)c(C)cn1	none
COCCN(C(=O)COC(=O)C1CCC(C(C)(C)C)CC1)c1c(N)n(Cc2ccccc2)c(=O)[nH]c1=O (stereo not drawn)	none (no result: MEKK2mut PB1 HTS, MEKK3 PB1 HTS, MEKK2wt PB1 HTS)
Cc1cccc(/C=C/C(=O)c2ccc(N3CCOCC3)cc2)c1	MEKK2mut PB1 HTS 86 (no result: MEKK2wt PB1 HTS) | MEKK2wt confirm inactive | MEKK2mut confirm inactive | MEKK3 confirm inactive
COCCn1c(SCC(=O)NC2CCCC2)nnc1-c1ccco1	none
COCCCN1CN(S(=O)(=O)c2ccc(Cl)cc2)c2nc3ccccc3nc21	none
Cc1cc2c(cc1C)NC(CC(=O)NCc1ccccc1)C(=O)N2 (stereo not drawn)	none
COc1ccc(/C=N/NC(=S)Nc2cc(S(=O)(=O)N3CCOCC3)ccc2N2CCOCC2)cc1O	none
N#Cc1ccc(OS(=O)(=O)c2ccc(-c3ccon3)s2)cc1	none
COc1ccc2ccccc2c1/C=N/O	MEKK3 PB1 HTS 133 | MEKK2wt confirm inactive | MEKK2mut confirm inactive | MEKK3 confirm inactive
CCN(CC)c1ccc2nc3c4ccccc4c(=O)cc-3oc2c1	MEKK2wt PB1 HTS 53[inhibitor] | MEKK2wt confirm inactive | MEKK2mut confirm inactive | MEKK3 confirm inactive
CC(=O)OCCCNc1cc(Sc2nc3ccccc3s2)c2nonc2c1[N+](=O)[O-]	none
C=C1CCC[C@]2(C)C[C@H]3OC(=O)C(CN[C@@H](C)c4ccccc4)[C@H]3CC12 (stereo partly drawn)	none
Cc1cccc(C(=O)Nc2cccc(C(=O)NC3CCCC3)c2)c1	none
CC1CN(C(=O)Cn2cc(SCC(=O)N3CCOCC3)c3ccccc32)CC(C)O1 (stereo not drawn)	MEKK3 PB1 HTS 1.0[inhibitor], MEKK2wt PB1 HTS -2.0[inhibitor] | MEKK2wt confirm inactive | MEKK2mut confirm inactive | MEKK3 confirm inactive
CC(C)c1nc2ccc(Br)cn2c1NC1CCCC1	MEKK3 PB1 HTS 129 | MEKK2wt confirm inactive | MEKK2mut confirm inactive | MEKK3 confirm inactive
